HT1080 IDH1KD tx – HT-1080 IDH1 knockdown cell toxicity (counter line) | hit rate 2% among 360,000 | HT-1080 IDH1 knockdown viability, ATP luminescence, 48 h | Potency, µM (series often up to 46.1 µM), inactives show top-dose activity, negative = toxicity, usual class: cytotoxic;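 further: potency means the concentration at half of the fitted maximal effect; 0% = DMSO wells and -100% = cell-free medium wells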
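Viability of IDH1-knockdown HT-1080 fibrosarcoma cells was assessed by CellTiter-Glo after 48 h at 37 °C with titrated compound; concentration-effect curves were classified by fit quality and response size.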
IL-1B inflam inh – inflammasome signaling inhibition, IL-1 beta readout | THP-1 LPS/ATP IL-1B secretion, AlphaLISA, 16 h; stronger effect = lower value | activity change, % at 57.5 µM | hit rate 4.7% among 360,000 | AID 743279; in the data active means activity change below about -50%; inconclusive means mostly about -30% to -49%
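Secreted IL-1B measured by AlphaLISA bead assay after 16 h compound exposure of THP-1 cells; compounds (final up to 57.5 uM) added 1 h before LPS (250 ng/mL) and ATP (1.25 mM) stimulation; lower signal means less secretion.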
DT40 TDP1 CPT – growth inhibition of DT40 Tdp1-/-;hTDP1 cells with camptothecin (screen for TDP1 inhibitors); Potency, µM (series often up to 46.2 µM), for the others: at the top dose activity change, negative = growth inhibition, most hits filed as inhibitors; chicken DT40 Tdp1-/-;hTDP1 cells + 20 nM CPT, ATP luminescence, 48 h; hit rate 12% among 420,000; further: potency means the concentration at half of the fitted maximal effect; nearly all actives have a fitted effect of over 55% in size
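Cell growth measured by CellTiter-Glo luminescence after a minimum 48 h, 37 C compound exposure with 20 nM CPT in Tdp1-knockout DT40 cells stably expressing hTDP1, seeded 400/well; qHTS titration format.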
DT40 TDP1 no CPT – qHTS for Inhibitors of human tyrosyl-DNA phosphodiesterase 1 (TDP1): qHTS in cells in absence of CPT; hit rate 15% among 420,000; AID 686978, 2013; Potency, µM (highest dose often 46.2 µM), for inactives: top-dose activity change, negative = growth inhibition, usual class: inhibitors; DT40 Tdp1-/- hTDP1 cells, no CPT, ATP luminescence, 48 h; further: potency means the concentration at half of the fitted maximal effect; nearly all actives have a fitted effect of over 55% in size
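Seeded 400 DT40-hTDP1 cells/well (vehicle DMSO, no 20 nM CPT); pinned compounds; ≥48 hr at 37 °C; CellTiter-Glo luminescence as viability measure.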
HT1080-NT tox – kills 2HG-producing HT-1080-NT fibrosarcoma cells. HT-1080-NT fibrosarcoma viability, CellTiter-Glo ATP luminescence, 48 h. hit rate 1.6% among 360,000. Potency, µM (titrated, usually from 46.1 µM), inactives show at the highest dose activity, negative = less viability, actives largely listed as cytotoxic;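 further: NT is the 2HG producing partner of a matched IDH1 knockdown line; potency means the concentration at half of the fitted maximal effect; 0% = DMSO-treated cells and -100% = media-only wells without cells; nearly all actives have a fitted effect of over 55% in size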
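Fibrosarcoma NT cells, 750 per well in 5% FBS RPMI, were exposed to compound for 48 hours. Viability: CellTiter-Glo luminescence.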
12-LOX inh – ALOX12 (human) lipoxygenase inhibition | hit rate 1.1% among 580,000 | purified 12hLO, xylenol orange hydroperoxide absorbance | Potency, µM (doses to about 108 µM), for inactives: at the top dose activity change, negative = inhibition, actives largely listed as inhibitors | P18054; further: potency means the concentration at half of the fitted maximal effect
Target sequence (P18054 whole entry, looked up): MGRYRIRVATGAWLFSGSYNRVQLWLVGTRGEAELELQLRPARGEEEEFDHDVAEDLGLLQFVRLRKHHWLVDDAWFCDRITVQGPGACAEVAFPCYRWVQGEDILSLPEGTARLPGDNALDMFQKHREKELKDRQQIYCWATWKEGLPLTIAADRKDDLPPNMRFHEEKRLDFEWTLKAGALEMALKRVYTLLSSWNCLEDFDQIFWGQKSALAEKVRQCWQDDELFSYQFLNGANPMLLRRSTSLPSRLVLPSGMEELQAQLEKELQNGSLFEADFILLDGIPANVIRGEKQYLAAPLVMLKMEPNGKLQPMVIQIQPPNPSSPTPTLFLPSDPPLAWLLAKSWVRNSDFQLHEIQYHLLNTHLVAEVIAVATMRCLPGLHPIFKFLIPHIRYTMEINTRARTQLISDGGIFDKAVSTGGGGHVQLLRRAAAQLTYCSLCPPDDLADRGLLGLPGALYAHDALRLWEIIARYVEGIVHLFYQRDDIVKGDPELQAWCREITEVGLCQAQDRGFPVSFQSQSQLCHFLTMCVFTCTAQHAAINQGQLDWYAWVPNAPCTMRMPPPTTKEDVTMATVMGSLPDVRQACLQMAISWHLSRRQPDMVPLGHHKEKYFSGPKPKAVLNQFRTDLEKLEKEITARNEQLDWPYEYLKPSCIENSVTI
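Purified human 12hLO (150 nM final) in 25 mM Hepes, 0.01% Triton X-100, pH 7.0 was preincubated 15 min at room temperature with compound. Then 40 uM arachidonic acid was added, 30 min. Hydroperoxide was read by Fe-XO absorbance ratio 573/405 nm.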
The depositor's hits bear a star. The full list was thinned out, with hits kept by preference. Unless noted, the call rests on the fitted dose curve; in most records, active means well fitted curve in the direction sought with a large enough effect; inconclusive means small, poorly fitted or top-dose-only effect, or another doubt; inactive means no such curve, though single readings can be large; an effect the other way counts as inactive or inconclusive. Unless noted, on the % scale 0 is the no-effect control and ±100 the full control effect.

Results for O=c1c2c(nc3n1CCCCC3)sc1c(O)c(Br)ccc12 ?
HT1080 IDH1KD tx: -8%; IL-1B inflam inh: 3; DT40 TDP1 CPT: -2%; DT40 TDP1 no CPT: -20%; HT1080-NT tox: -3%; 12-LOX inh: inconclusive

What do the screens show for `CN1C(=O)[C@H]2[C@@H](c3ccc(C(F)(F)F)cc3)N[C@]3(CCCN(Cc4cccn4C)C3=O)[C@H]2C1=O`?
HT1080 IDH1KD tx: 0%; IL-1B inflam inh: -19; DT40 TDP1 CPT: 23µM*; DT40 TDP1 no CPT: 16µM*; HT1080-NT tox: -4%; 12-LOX inh: inconclusive

How did COc1cccc(C(=O)N(Cc2ccc(C)o2)C2CCS(=O)(=O)C2)c1 (configuration not stated) do in these assays?
DT40 TDP1 CPT: -27%; DT40 TDP1 no CPT: -22%; 12-LOX inh: -1%

How did O=c1oc(-c2ccco2)nc2c1cnn2-c1ccccc1 do in these assays?
HT1080 IDH1KD tx: -2%; IL-1B inflam inh: -19; DT40 TDP1 CPT: inconclusive; DT40 TDP1 no CPT: inconclusive; HT1080-NT tox: 6%; 12-LOX inh: -18%

What do the screens show for `OC1(c2cccs2)CN(c2ccc(Br)cc2)C2=[N+]1CCCS2` (configuration not stated)?
HT1080 IDH1KD tx: inconclusive; IL-1B inflam inh: inconclusive; DT40 TDP1 CPT: inconclusive; DT40 TDP1 no CPT: 15µM*; HT1080-NT tox: inconclusive; 12-LOX inh: 0%

How did CCC1CN(C(=O)Nc2cc(C)ccc2OC)c2cc(Cl)ccc2O1 (configuration not stated) do in these assays?
DT40 TDP1 CPT: inconclusive; DT40 TDP1 no CPT: -53%; 12-LOX inh: -24%

How did Cc1cc(=S)n2cn[nH]c2n1 do in these assays?
12-LOX inh: 0.45µM*

What do the screens show for `C=C(C)CNC(=S)N/N=C/c1cccc(C(F)(F)F)c1`?
12-LOX inh: 26%

What do the screens show for `O=C(Nc1cccc(NC(=O)c2ccc(-c3cccc(Br)c3)o2)c1)c1ccco1`?
HT1080 IDH1KD tx: inconclusive; IL-1B inflam inh: -59*; DT40 TDP1 CPT: 16µM*; DT40 TDP1 no CPT: 11µM*; HT1080-NT tox: -44%; 12-LOX inh: 11%

How did CCCCN(C)S(=O)(=O)c1cc2c(cc1Br)CCN2C(=O)C1CC1 do in these assays?
HT1080 IDH1KD tx: -12%; IL-1B inflam inh: 1; DT40 TDP1 CPT: 4.1µM*; DT40 TDP1 no CPT: 3.7µM*; HT1080-NT tox: -1%; 12-LOX inh: 7%

Results for O=C1NC(=S)NC1=Cc1ccc(Cl)cc1Cl ?
HT1080 IDH1KD tx: -3%; IL-1B inflam inh: -7; DT40 TDP1 CPT: -21%; DT40 TDP1 no CPT: -23%; HT1080-NT tox: -7%; 12-LOX inh: -30%

What do the screens show for `O=C(CSc1nnc2ccc(-c3ccc(Br)cc3)nn12)NCC1CCCO1` (configuration not stated)?
HT1080 IDH1KD tx: -1%; IL-1B inflam inh: inconclusive; DT40 TDP1 CPT: 21µM*; DT40 TDP1 no CPT: inconclusive; HT1080-NT tox: -10%; 12-LOX inh: -26%

What do the screens show for `COC(=O)Cn1c(CN2CCN(c3cc(Cl)ccc3C)CC2)nc2c1c(=O)[nH]c(=O)n2C`?
12-LOX inh: -23%

Results for CO[C@@H]1CCOC[C@H]1NC(=O)c1cc(N2CCCCC2)ccc1Cl ?
12-LOX inh: 22%

Results for COc1ccc(-c2ocnc2C(=O)Nc2ccc(C)cc2Cl)cc1 ?
12-LOX inh: 0%

How did CCOc1ccccc1CN1CCC2(CCN(C(=O)Nc3ccccc3)CC2)Oc2ccccc21 do in these assays?
12-LOX inh: 25µM*

High-throughput results from PubChem BioAssay.
